We go through 92 molecules from PubChem BioAssay AID2057 (The Scripps Research Institute Molecular Screening Center, 2009).

Molecules are shown by their SMILES. Screen size: about 320,000 compounds; about 2,100 (0.66%) were called active.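 How the source made its calls: active means inhibition above the mean inhibition of all tested compounds plus 3 SD, set per campaign (cut at about 40% in these data); inactive means the rest.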 The entries come from a sample that favours actives as a whole.

Sequence of Induced myeloid leukemia cell differentiation protein Mcl-1 (Homo sapiens) (Q07820 whole entry, looked up): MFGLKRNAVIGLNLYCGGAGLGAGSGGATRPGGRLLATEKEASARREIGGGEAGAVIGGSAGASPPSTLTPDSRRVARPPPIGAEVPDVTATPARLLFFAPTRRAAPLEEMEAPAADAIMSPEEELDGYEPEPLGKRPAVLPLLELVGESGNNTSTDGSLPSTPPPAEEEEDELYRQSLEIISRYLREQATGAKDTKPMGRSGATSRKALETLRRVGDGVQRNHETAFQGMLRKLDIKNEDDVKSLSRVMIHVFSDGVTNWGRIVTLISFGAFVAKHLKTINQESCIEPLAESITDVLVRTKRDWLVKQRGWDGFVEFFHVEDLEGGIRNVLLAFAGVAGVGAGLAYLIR

This assay addresses Induced myeloid leukemia cell differentiation protein Mcl-1 (Homo sapiens) (UniProt Q07820). In words: MCL1-BIM peptide interaction disruptors – biochemical, fluorescence polarization, primary screen (AID 2057).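 Further: 0% = DMSO wells and 100% = unlabeled Bim-BH3 peptide control; higher means more loss of mP so more displacement of Bim peptide.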 The conditions noted are these: GST-MCL1 / FITC-Bim-BH3 fluorescence polarization; at 10.9 µM; stronger effect = higher value.
Consider `CCOc1ccc(C2=CC(c3ccccc3)n3ncnc3N2)cc1` (configuration not stated), for which the inhibition (in general, the relative decrease from the control value, in per cent) is 6.81% (inactive).

`Cc1ccc(Cc2cnc(NC(=O)/C(C#N)=C/c3ccc(-c4cccc([N+](=O)[O-])c4)o3)s2)cc1`: the inhibition is -0.71% (inactive).

With `COC1=C(N2CCOCC2)C(=O)c2ccccc2C1=O`, the inhibition was 6.69% (inactive).

Turning to `COC(=O)c1ccccc1NC(=O)CSc1nc2c(c(=O)[nH]1)CCC2`, the inhibition is 0.89% (inactive).

For the molecule `CCN(CC)C(=O)Oc1ccc(Br)cc1C(=O)Nc1ccc(F)c(Cl)c1`, the inhibition is 1.92% (inactive).

For `CC(=O)N1CCN(C(=O)c2cc(-c3ccc(C)o3)nc3ccccc23)CC1`, the inhibition was 7.28% (inactive).

On to `C1=C(N2CCOCC2)/C(=C/c2nc3ccccc3[nH]2)CC1`, for which the inhibition was 105% (active).

In the case of `CSc1ccccc1NC(=O)c1cnc2sc(C)cn2c1=O`, the inhibition is 3.46% (inactive).

Take `COc1cc2c(cc1OC)C(=O)NCC(C)(C)O2`: the inhibition is 5.06% (inactive).

In the case of `Cc1c(-c2ccccc2)nc(N)c(C#N)c1-c1cccs1`, the inhibition is 4.53% (inactive).

`CC(C)c1csc(CN2CCC(CO)(Cc3ccccc3)CC2)n1`: the inhibition is 8.03% (inactive).

`CS(=O)(=O)N1CCc2nc(-c3ccccc3)sc2C1`: the inhibition is 7.75% (inactive).

`CN(CCOc1ccccc1)C(=O)c1cc(-c2ccco2)nc2ccccc12`: the inhibition was 46% (active).

For `O=C(NCCCCc1ccccc1)C1CC(c2ccc([N+](=O)[O-])cc2)=NO1` (configuration not stated), the inhibition is 12.6% (inactive).

Consider `CCC(=O)c1ccc(OCC(=O)Nc2ccc(N3CCCCC3)cc2)cc1`, for which the inhibition was 0.81% (inactive).

Take `CCCC(C(=O)OCCN(CC)CC)(c1ccccc1)c1ccccc1`: the inhibition is -3.08% (inactive).

Turning to `CCC(C)(C)NC(=O)c1cc([N+](=O)[O-])ccc1N1CCCCC1`, the inhibition is -1.47% (inactive).

In the case of `CCOc1ccc2nc(N3CCCN(C(=O)Nc4ccccc4C)CC3)c(C#N)cc2c1`, the inhibition was 48.6% (active).

Regarding `Cc1cc(C)cc(OCC(=O)Nc2ccc(N3CCOCC3)cc2N2CCOCC2)c1`, the inhibition is 1.14% (inactive).

For the molecule `O=C(NCc1cccnc1)C12CC3CC(CC(C3)C1)C2`, the inhibition was 3.8% (inactive).

Take `COc1ccc(C2/C=C\CN(S(=O)(=O)c3cccs3)CC(=O)N2Cc2ccc(F)cc2)cc1` (configuration not stated): the inhibition was 3.81% (inactive).

Turning to `COc1ccc(OCC(=O)NCCS(=O)(=O)N2CCN(c3ccc(F)cc3)CC2)cc1`, the inhibition was 2.8% (inactive).

`CCOC(=O)c1ccccc1CN1C(=O)c2ccccc2S1(=O)=O`: the inhibition was 3.41% (inactive).

Consider `CSc1c(SCc2ccccc2)cnn(Cc2ccccc2)c1=O`, for which the inhibition is 181% (active).

For the molecule `CCCC1OC23CCCCC2C(C#N)(C#N)C1(C#N)C(=N)O3` (configuration not stated), the inhibition is 95.8% (active).

With `CCOC(=O)c1ccc[n+](CC(=O)Nc2ccccc2OC(F)F)c1`, the inhibition was -5.72% (inactive).

Regarding `O=c1[nH]c(=S)[nH]c2[nH]c(=S)[nH]c12`, the inhibition was 92.7% (active).

As for `Cc1cc(C)c2c(-n3cccc3)c(C(=O)NNS(=O)(=O)c3ccc(F)cc3)sc2n1`, the inhibition is 13.1% (inactive).

`Cc1cc(Cl)ccc1NNC(=O)c1snnc1C`: the inhibition was 6.52% (inactive).

With `CSc1ncccc1C(=O)OCc1ccc(Br)cc1`, the inhibition was 4.52% (inactive).

Take `CN(C)[C@@H]1C(=O)C(C(N)=O)=C(O)[C@@]2(O)C(=O)C3=C(O)c4c(O)ccc(Cl)c4[C@@H](O)[C@H]3C[C@@H]12`: the inhibition was 31.5% (inactive).

Turning to `COC(=O)C1=C(Nc2ccc(C)cc2)C=C(C)C(C(=O)OC)C1c1ccc(F)cc1` (configuration not stated), the inhibition is -0.87% (inactive).

Regarding `COC/C=C/C1=CC2=CC(=O)C(C)(OC(=O)CCC(=O)OC)C(=O)C2=CO1` (configuration not stated), the inhibition was 64.3% (active).

For the molecule `O=C(O)C1C2CC2CN1C(=O)c1ccc(Cl)cc1Cl` (configuration not stated), the inhibition was 0.95% (inactive).

For `Cc1ccc(-c2nc(SCC(=O)Nc3ccccc3OC(F)F)c3c(C)c(C(=O)O)sc3n2)cc1`, the inhibition is 54.1% (active).

In the case of `COc1ccc(OC)c(C(C)NC(=S)Nc2ccc(S(=O)(=O)Nc3ncccn3)cc2)c1` (configuration not stated), the inhibition was 5.87% (inactive).

Regarding `CC(=O)N(CC(O)CO)c1c(I)c(C(=O)NCC(O)CO)c(I)c(C(=O)NCC(O)CO)c1I` (configuration not stated), the inhibition was -0.91% (inactive).

For the molecule `COCCN(CCOC)c1nc(N)c2c(N)nc3c(c2c1C#N)CC(=O)N3Cc1ccc(Cl)cc1`, the inhibition is 56.7% (active).

Turning to `CCCCCCn1c(CN2CCCC(C)C2)nc2c1c(=O)n(C)c(=O)n2C` (configuration not stated), the inhibition was 4.79% (inactive).

For the molecule `N/C(=N\OC(=O)CCc1ccccc1)c1ccc(Cl)cc1`, the inhibition is 64.4% (active).

On to `CC(C)(C)OC(=O)NCCCC1=CC2=CC(=O)C(C)(OC(=O)c3ccco3)C(=O)C2=CO1` (configuration not stated), for which the inhibition was 81.6% (active).

As for `c1ccc2c(c1)CSc1sccc1C2=C1CCNCC1`, the inhibition was 8.84% (inactive).

As for `COc1cccc(Nc2ncccc2C(=O)O)c1`, the inhibition was 1.4% (inactive).

In the case of `COC(=O)[C@H](Cc1ccccc1)NC(=O)Nc1ccc(OC)cc1`, the inhibition is 2.03% (inactive).

For `Cc1cc(C)n(-c2nnc(C)n2NC(=O)c2cccc(Cl)c2)n1`, the inhibition was -1.3% (inactive).

On to `C/C=C\C=C\C(=O)N1CC2(CC(c3cccc(NC(=O)/C(C)=C\C)c3)=NO2)C[C@H]1C(N)=O` (some centres not stated), for which the inhibition was 0% (inactive).

In the case of `Cn1cnnc1SCc1nnc(-c2ccccc2Br)o1`, the inhibition was 5.99% (inactive).

On to `Cc1cc(C)n2nc(C(=O)N(C)C(c3ccccc3)c3ccccc3)nc2n1`, for which the inhibition was -7.96% (inactive).

In the case of `COc1ccc(-c2nc(CS(=O)CC(=O)NCc3ccccn3)c(C)o2)cc1` (configuration not stated), the inhibition is 111% (active).

As to `Cn1cccc1/C=C1\SC(=O)N(CC(=O)Nc2ccc(F)cc2)C1=O`, the inhibition was -0.64% (inactive).

Consider `COc1ccc(C2CC(c3ccc(C)cc3)Nc3nc(N)nn32)cc1` (configuration not stated), for which the inhibition is -0.86% (inactive).

As to `COc1ccc(SCCN2CCN(CC(C)C)CCC2=O)cc1`, the inhibition was -4.27% (inactive).

On to `NS(=O)(=O)c1ccc(N=Nc2c(O)[nH]c3ccc(Br)cc23)cc1`, for which the inhibition is 44.2% (active).

On to `COc1ccccc1NC(=O)COC(=O)Cc1ccc(S(=O)(=O)N2CCCCC2)s1`, for which the inhibition is -0.05% (inactive).

For the molecule `Cc1ccc(C(=O)N/N=C/c2cccc3ccccc23)cn1`, the inhibition was -3.5% (inactive).

Regarding `COc1ccccc1C(=O)NCCC(=O)NC(C)CCc1ccccc1` (configuration not stated), the inhibition was -13.4% (inactive).

As for `Cc1cc(OCc2cc(C(=O)NCc3cc(C(C)C)no3)no2)cc(C)c1Cl`, the inhibition is 6.88% (inactive).

On to `Nc1cccc2c1C(=O)N(Cc1nnc(-c3ccccc3Br)o1)C2=O`, for which the inhibition is 54.3% (active).

As for `Cc1ccc(NS(=O)(=O)c2ccc(F)cc2)nc1`, the inhibition is 1.22% (inactive).

For `Cc1cccn2c(=O)c3cc(C(=O)NCCN4CCOCC4)c(=N)n(Cc4cccnc4)c3nc12`, the inhibition was 46.7% (active).

Take `O=C(C[n+]1cc(Br)cc2ccccc21)c1ccc(F)cc1`: the inhibition was 63.3% (active).

With `Cc1nn(C)c(Oc2ccccc2)c1CCNS(=O)(=O)c1ccc(F)cc1`, the inhibition was 2.92% (inactive).

For the molecule `Cc1ccc(C2Nc3cccc4cccc(c34)N2)cc1`, the inhibition is 53.9% (active).

Consider `CN1C(=O)/C(=C/c2ccco2)SC1=Nc1cccc(C(=O)O)c1`, for which the inhibition was 44.5% (active).

Turning to `Cc1ccc(C(=O)COC(=O)CCCC(=O)NC2CCCCC2)cc1[N+](=O)[O-]`, the inhibition was -0.81% (inactive).

In the case of `CC[C@]1(O)C[C@@H]2CN(CCc3c([nH]c4ccccc34)[C@@](C(=O)OC)(c3cc4c(cc3OC)N(C)[C@H]3[C@@](O)(C(=O)OC)[C@H](OC(C)=O)[C@]5(CC)C=CCN6CC[C@]43[C@@H]65)C2)C1`, the inhibition is 119% (active).

For `CCCC[C@@H]1CN=C(N)N1CCc1cc(C(F)(F)F)cc(C(F)(F)F)c1`, the inhibition is 10.6% (inactive).

As to `O=C(COC(=O)c1n[nH]c2ccccc12)NCc1ccccc1`, the inhibition was -0.26% (inactive).

For `CC(C)COC(=O)C1C2C=CC3(CN(C(C)c4ccc(Br)cc4)C(=O)C13)O2` (configuration not stated), the inhibition was -1.26% (inactive).

Take `CC(C)(CNC(=O)Cc1ccc(Cl)cc1Cl)N1CCOCC1`: the inhibition was 4.7% (inactive).

Take `CC(=O)Nc1ccc(Nc2cc(C)nc(Nc3ccc(NC(C)=O)cc3)n2)cc1`: the inhibition is -11.2% (inactive).

For the molecule `COc1ccc(N2CC(C(=O)N[C@@H](C)C(=O)N3CCCCC3)CC2=O)cc1` (some centres not stated), the inhibition was 3.6% (inactive).

With `CCNC(=O)CC1C(=O)N(c2ccc(OC)cc2)C(=S)N1CCc1ccncc1` (configuration not stated), the inhibition is -3.91% (inactive).

Take `O=C(OCC(=O)N1CCOCC1)c1ccc2ccccc2c1`: the inhibition was -1.12% (inactive).

As to `Cc1c(C)c2ccc(OCC(=O)N3CCC(C(=O)O)CC3)c(C)c2oc1=O`, the inhibition was -1.79% (inactive).

For `COc1cc2c(cc1OC)C(C)N(S(=O)(=O)c1cnc(Cl)c(Cl)c1)CC2` (configuration not stated), the inhibition was 0.66% (inactive).

On to `Cc1sc(NC(=S)NC(=O)c2cccs2)nc1-c1ccc(CC(C)C)cc1`, for which the inhibition was -5.44% (inactive).

Turning to `CCN1CC=C2C(C#N)=C(N)C(C#N)(C#N)[C@H](c3ccoc3)[C@H]2C1`, the inhibition was 171% (active).

For `O=C(Cc1ccc(-n2c(=O)c3sccc3n(Cc3ccc(F)cc3)c2=O)cc1)NCc1ccco1`, the inhibition was -2.64% (inactive).

For `Cc1cc(C)c(/C=C2\C(=O)Nc3ccccc32)[nH]1`, the inhibition was 180% (active).

For `CCOC(=O)C(Cc1ccccc1)NC(=O)CCC(=O)c1ccc(OC)cc1` (configuration not stated), the inhibition is 4.46% (inactive).

For `CC(OC(=O)c1ccccc1NCCO)C(=O)Nc1ccnn1C(C)C` (configuration not stated), the inhibition was 1.18% (inactive).

For `O=C(O)c1cc(Cl)c(Cl)cc1C(=O)Nc1cccc2ncccc12`, the inhibition is -1.24% (inactive).

Take `C=C(C)CSc1nnc(-c2ccc(C)cc2)n1N`: the inhibition is -0.24% (inactive).

Take `Cc1ccc(C(=O)Nc2ccc3c(c2)OCO3)cc1S(=O)(=O)N1CCCCC1`: the inhibition is 7.58% (inactive).

Take `Cc1cc(/C=C2\SC(=Nc3ccc(N4CCOCC4)cc3)N(C)C2=O)c(C)n1-c1cccnc1`: the inhibition is -2.16% (inactive).

Turning to `CCOC(=O)c1cc(C#N)c(N2CCCCC2)nc1-c1ccccc1`, the inhibition was 2.02% (inactive).

As to `Cn1cnc2c1c(=O)n(Cc1ccccc1C#N)c(=O)n2C`, the inhibition was 2.03% (inactive).

In the case of `O=C(N/N=C/c1cc(Cl)cc([N+](=O)[O-])c1O)C(O)(c1ccccc1)c1ccccc1`, the inhibition was 9.22% (inactive).

As for `O=C(NN1C(=O)C2C(C1=O)C1C=CC2C12CC2)c1ccccc1Cl` (configuration not stated), the inhibition was 1.2% (inactive).

Consider `CC(NCc1nc2ccccc2n1C)C12CC3CC(CC(C3)C1)C2` (configuration not stated), for which the inhibition is -2.96% (inactive).

On to `CS(=O)(=O)N(CC(=O)N1CCN(c2ccc(F)cc2)CC1)C1CCCCC1`, for which the inhibition was -4.24% (inactive).
